High-throughput results as filed in PubChem BioAssay.
Sampled rows, rich in hits. Any-hit rate of the full collection: about 12%.
SARS PLpro yeast – SARS-CoV PLP inhibition in yeast. S. cerevisiae expressing SARS-CoV PLpro, growth rescue. Potency, µM (titrated, usually from 32.9 µM), without a hit: at the highest dose activity, positive = growth rescue, actives largely listed as activators. hit rate 0.19% among 330,000. AID 485353; note: potency is the fitted concentration of half-maximal effect; 0% is about no effect; nearly all actives have a fitted effect of over 55% in size
NS1 function inh – influenza NS1 inhibition; Potency, µM (top dose mostly 46.1 µM), for inactives: at the highest dose activity, positive = more growth; hit rate 0.4% among 270,000; AID 2326; note: potency is the fitted concentration of half-maximal effect; actives are rising curves; nearly all actives have a fitted effect of over 50% in size
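Read-out: OD600 growth recovery of NS1-expressing budding yeast. Cells grown overnight at 30C in -URA glucose medium, washed, resuspended and diluted 1:100 in 2% galactose assay medium, pH 6.0. Same strain lacking NS1 served as positive control.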
Cycloheximide cs – counter-screen for Shiga toxin inhibitors: cycloheximide protein synthesis inhibition. AID 2314. hit rate 12% among 300,000. max response, %. cell reporter, cycloheximide protein synthesis inhibition counterscreen; in the data active = max response mostly above about 13%, no sharp cut-off; inactive = mostly below about 14%; note: read at 38.3 µM for the half of the compounds with a filed dose; 0% is about no effect
Shiga inhibitor – Shiga toxin inhibition. hit rate 9.2% among 290,000. inhibition, % at 38.7 µM. Vero cells, Shiga toxin protein synthesis inhibition reporter; in the data active = inhibition mostly above about 28%, no sharp cut-off; inactive = mostly below about 43%; note: 0% is about no effect
The depositor's hits bear a star; ? = inconclusive; · = no result shown. Unless noted, calls come from the whole dose curve.

SMILES | SARS PLpro yeast | NS1 function inh | Cycloheximide cs | Shiga inhibitor
COc1ccc(CNc2ccc3c(c2)ncn3C)cc1OC | 5% | -6% | -1 | -6
CC(C)Oc1cccc(C(=O)NC2=NCCS2)c1 | -24% | · | 55* | 108*
COC(=O)C1CCN(C(=O)/C=C/c2ccc(OC)cc2)CC1 | 8% | 3% | 49* | 93
Cc1cccc(-c2cc3c(N=O)c4ccccc4c-3n[nH]2)c1 | -1% | · | 46* | 104*
Oc1ccccc1N1CCN(CC(O)COCc2ccccc2Cl)CC1 (stereo not given) | 0% | 3% | -1 | -5
COc1cccc(-c2nnc(SCc3cccnc3)o2)c1 | 8% | -34% | 67* | 98*
O=C(COc1ccccc1)NCCSCc1ccccc1Cl | -2% | -6% | 42* | 48*
C=CCNC(=O)N1CCCC(C(=O)c2cccc(OC(C)C)c2)C1 (stereo not given) | -3% | -13% | 26* | 118*
COCCN(CCOC)C(=O)c1cc2c(=O)n3ccccc3nc2s1 | 0% | -2% | 34* | 23
CC(C)(O)C#Cc1ccc(CN2CCC(n3nccc3NC(=O)C3CC3)CC2)cc1 | -2% | 4% | 8 | -8
Cc1ccc(NS(=O)(=O)c2c(C)[nH]c(C)c2C(=O)N2CCCCC2)c(Br)c1 | 14% | 2% | 10 | -3
CCSc1nnc(NC(=O)[C@@H](NC(=O)c2ccccc2)C(C)C)s1 | -2% | -5% | -2 | -5
S=c1[nH]nc(-c2ccco2)n1/N=C/C(Cl)=C/c1ccccc1 | -2% | -4% | 53* | 73*
Cc1ccc2oc(C(=O)N3CCN(CC(=O)NC(C)C)CC3)c(C)c2c1 | 6% | -19% | 5 | ·
CCOc1ccccc1C(=O)Nc1cccc2ccccc12 | -6% | 3% | 10 | -5
CCN(CC)S(=O)(=O)c1ccc(N2CCCCC2)c(NC(=O)c2ccncc2)c1 | 0% | · | 12 | 35*
Cc1ccc2oc(-c3ccccc3)c(C(=O)O)c(=O)c2c1 | -26% | -213% | 44* | 80*
O=C(NNC(=O)c1cccs1)c1cccnc1 | 0% | 16% | -3 | 6
Cc1ccc(OCCN(C)C(=O)C2CCC(=O)N(CC3CCCCC3)C2)cc1 (stereo not given) | -3% | -26% | -3 | 10
CC(C)(C)c1ccc(-c2cc(-c3ccccc3O)[nH]n2)cc1 | -10% | -3% | 27* | 59*
CC(C)c1ncc(C(O)c2ccccc2)n1C (stereo not given) | 1% | -2% | -1 | 8
COc1ccccc1C(=O)N/N=C(\C)c1ccc(NC(=O)C2CC2)cc1 | -4% | 7% | -3 | 14
Fc1ccc(N/N=C2/CCSc3sccc32)c(F)c1 | 0% | -3% | 15* | 28*
CCOC(=O)c1c(C)[nH]c(C(=O)OCc2ccccc2)c1C | -2% | -5% | 87* | 60*
O=C(COc1ccc(Cl)cc1Cl)N(c1ccccn1)C1CCCCC1 | 3% | -28% | 30* | 32
SMILES | SARS PLpro yeast | NS1 function inh | Cycloheximide cs | Shiga inhibitor
Cc1cccc2c(=O)oc(-c3ccc4c(c3)C(=O)N(CC3CCCO3)C4=O)nc12 (stereo not given) | · | 7% | · | ·
CC(=O)Nc1ccc(NC2CCCCC2NS(=O)(=O)c2ccc(Cl)cc2)cc1 (stereo not given) | 0% | -18% | -4 | -15
O=C(NCC1CCCCC1)c1cc2ccccc2cc1O | -24% | -34% | 32* | 74*
O=C(Cc1ccc(Br)cc1)Nc1ccccc1Cl | 6% | 10% | 1 | -2
CCc1cc(=O)n2c([nH]c3ccccc32)c1C#N | -23% | ? | 44* | 42*
CC(NC(=O)COC(=O)c1cc(Cl)ccc1O)C1CC2CCC1C2 (stereo not given) | -3% | · | · | ·
O=C(Nc1nnc(SCc2ccc(F)cc2)s1)c1cnccn1 | -1% | -21% | 14 | -6
O=C(c1ccccc1)c1ccc(OCC(O)CNCc2ccc(Cl)cc2)cc1 (stereo not given) | -2% | -1% | 10 | 16
O=C(COc1ccccc1)Nc1ccc2[nH]ncc2c1 | -5% | 7% | -1 | -3
Cc1ccc(-c2nn(-c3ccccc3)cc2CO)o1 | 3% | -13% | 34* | 85*
Cc1ccc(CONC(=O)c2cccc(C)c2)cc1 | 2% | · | · | ·
COc1cc(/C=N/Nc2ccc(S(N)(=O)=O)cc2[N+](=O)[O-])cc(OC)c1O | 0% | 4% | -1 | -6
COc1ccc(C(=O)CCNc2ccc3c(c2)OCCO3)cc1 | 2% | · | 27 | 59*
Cc1cc(=O)[nH]c(SCc2csc(-c3ccccc3)n2)n1 | -3% | -18% | 20* | 24
Cc1nonc1C(=O)N/N=C/c1ccc(O)c(O)c1 | 27% | 5% | 42* | 99*
CC(=O)Oc1ccc(C(=O)Nc2cccc(NC(=O)c3ccco3)c2)cc1 | -1% | 4% | -2 | 4
CN(C)CCN(C(=O)c1ccc(C(=O)c2ccccc2)cc1)c1nc2cc3c(cc2s1)OCO3 | -4% | -19% | 10* | 21
O=C(NCCc1ccccc1)C1CCC(CNS(=O)(=O)c2cccs2)CC1 (stereo not given) | 0% | · | 16 | -4
C(=N\N1CCOCC1)/c1cn(-c2ccccc2)nc1-c1ccccc1 | -10% | · | 22* | 35
CCOC(=O)c1c(C)[nH]c(C(=O)CSc2ccccc2)c1C | 1% | 0% | 43* | 53*
CCN(CCn1cccn1)C(=O)c1ccc2nc(Cc3ccc(OC)cc3)oc2c1 | -4% | -2% | 23* | 56
CCOc1ccc(C(=O)NCCN2CCCCC2)c(OCC)c1 | -10% | -2% | -1 | 12
CCc1nnc(NC(=O)C=C(C)C)s1 | -8% | 2% | 32* | 39*
O=C(COc1ccc(F)c(Cl)c1)c1ccc[nH]1 | -7% | -9% | 36* | 40
Cc1onc(-c2ccccc2)c1-c1csc(N/N=C/c2ccccc2)n1 | 0% | 9% | 2 | 18
SMILES | SARS PLpro yeast | NS1 function inh | Cycloheximide cs | Shiga inhibitor
Cc1ccc(OCCCC(=O)Nc2ccccc2C(F)(F)F)cc1 | 4% | -11% | -1 | -7
CCOC(=O)c1cccc(NC(=O)CCS(=O)(=O)c2ccc(Br)s2)c1 | 25% | 3% | 2 | 17
Cc1ccc(-n2nc3c(N4CCC(C(=O)NCCc5ccco5)CC4)nnc(C)c3c2C)cc1 | -5% | 1% | -1 | -5
CCNc1nc(N)nc(-c2cc(Cl)ccc2O)n1 | -66% | -26% | 49* | 56*
O=C(NCc1ccc(OC(F)(F)F)cc1)C1CC2Cn3c(nc4ccccc43)C2N1c1ccccc1 (stereo not given) | -8% | 1% | 0 | 1
Cc1ccc(C2=NN(CCC(=O)NCCC(C)C)C(=O)CC2)cc1 | 25% | 2% | -3 | -6
C/C(=N\Nc1nc2ccccc2[nH]1)c1cc2ccccc2o1 | -25% | -3% | 25* | 39*
CC(C)N1C(=O)CN(C2CCCCCC2)C(=O)C1c1ccccc1F (stereo not given) | -1% | 7% | 60* | 187*
Cc1cc(=O)oc(C)c1C(=O)NNC(=O)C1(C)CC1Br (stereo not given) | -1% | 2% | -1 | -4
O=S(=O)(c1cccc(-c2csc(-c3cccnc3)n2)c1)N1CCCCC1 | -7% | -53% | 4 | -3
O=C(NC1=NCCS1)c1ccc(Cl)c(S(=O)(=O)N2CCCCCC2)c1 | -10% | -3% | 18* | 35
CCC(=O)Nc1ccc(C(=O)OCC(=O)c2cccs2)cc1 | 10% | -7% | 31* | 55*
Cc1cccnc1NC(=O)CCc1nnc2ccc(NCc3ccco3)nn12 | 4% | 13% | -4 | 13
COCCn1c(SCc2nc3scc(-c4ccc(Cl)cc4)c3c(=O)[nH]2)nnc1-c1cccc(C)c1 | 4% | 5% | -1 | -20
